# Compound activity as filed in PubChem.
# This is a sample that favours compounds with a hit; in the whole collection about 3.5% have one here.
# MITF primary = MITF inhibitors, primary screen, biochemical, AlphaScreen, human; Microphthalmia-associated transcription factor (Homo sapiens), O75030; AlphaScreen MITF homodimerization, bead proximity signal; inhibition, % at 2.6 µM; 0.91% of 650,000 active; in the data active means inhibition above about 50%;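 further: 0% = vehicle wells with protein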
# Target sequence (O75030 whole entry, looked up): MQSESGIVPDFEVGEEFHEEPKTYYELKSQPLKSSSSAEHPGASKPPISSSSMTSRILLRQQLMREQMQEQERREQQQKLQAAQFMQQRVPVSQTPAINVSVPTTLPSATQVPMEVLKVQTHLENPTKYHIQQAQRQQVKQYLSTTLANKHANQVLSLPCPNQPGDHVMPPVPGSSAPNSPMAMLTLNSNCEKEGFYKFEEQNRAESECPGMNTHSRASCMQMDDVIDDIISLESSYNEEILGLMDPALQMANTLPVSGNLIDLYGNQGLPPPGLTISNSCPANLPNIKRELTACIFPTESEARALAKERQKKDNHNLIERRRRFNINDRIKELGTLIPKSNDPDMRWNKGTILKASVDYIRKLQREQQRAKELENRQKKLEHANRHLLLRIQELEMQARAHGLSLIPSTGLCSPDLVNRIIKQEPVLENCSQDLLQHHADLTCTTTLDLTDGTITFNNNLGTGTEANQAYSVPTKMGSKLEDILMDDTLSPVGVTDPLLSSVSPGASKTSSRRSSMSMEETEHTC
# TEAD-YAP inh = TEAD-YAP interaction inhibition, primary screen, TEAD-YAP interaction inhibitor project, luminescence, HEK-TIYL cells | inhibition, % at 9.12 µM | AID 1259422, 2018 | 1.4% of 640,000 active | TEAD-Gal4/YAP UAS-luciferase luminescence; in the data active means inhibition above about 32%;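 further: 0% = median of test compound wells and 100% = reference inhibitor wells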
# GPR151 activ = activators of human GPR151, primary screen, cell-based, PathHunter beta-arrestin, luminescence. G-protein coupled receptor 151 (Homo sapiens), Q8TDV0. PathHunter beta-arrestin GPR151 cells. activation, % at 11.2 µM. 1% of 650,000 active. AID 1508602, 2020; in the data active means activation above about 4.9%;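 further: 0% = median of compound wells and 100% = cells with positive control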
# FBW7 activator = FBW7 E3 ligase activators, primary screen, biochemical, AlphaScreen, human; normalized activity (activation), % at 26.1 µM; F-box/WD repeat-containing protein 7 (Homo sapiens), Q969H0; AID 1259310, 2017; AlphaScreen FBW7–phospho-cyclin E peptide binding, activator screen; 0.13% of 650,000 active; in the data active means normalized activity above about 1.9%;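 further: purified mutant Fbw7 with reduced substrate affinity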
# GPR151 confirm = GPR151 activators, triplicate retest, confirmation, cell-based, PathHunter beta-arrestin, luminescence; activation, % at 11.2 µM; GPR151 PathHunter beta-arrestin cells, 90 min; % of EA-reagent control over plate median; AID 1508609, 2020; shares compounds with GPR151 activ; 6,700 tested, under 10 active;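 active means mean percent activation across replicates above the confirmation screen cutoff of 4.91%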
# GPR119 ag = GPR119 activators in beta-arrestin cells, counter-screen for GPR151 activator project, cell-based, PathHunter beta-arrestin, luminescence, triplicate; shares compounds with GPR151 activ; 90 min; 0 = compound-well median, 100 = enzyme-acceptor control; activation, % at 11.2 µM; 0.3% of 6,700 active;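 active means mean percent activation in the counterscreen above 29.09%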;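 further: counterscreen on off-target GPR119 to flag nonselective hits from the GPR151 activator screen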
# * = called active by the depositor; x = no result shown.
SMILES,MITF primary,TEAD-YAP inh,GPR151 activ,FBW7 activator,GPR151 confirm,GPR119 ag
CCOc1ccc(NC(=O)CSc2cn(Cc3cccc(F)c3)c3ccccc23)cc1,10.8,-5.0,17.5*,0.1,-0.4,4.0
Cc1ccc(-n2c(SCC(=O)N3CCCC3)nc3c(sc(=S)n3-c3cc(C)ccc3F)c2=O)cc1,6.2,6.6,6.7*,0.0,1.2,0.3
N#CC1=C(N)Oc2n[nH]c(-c3cccc([N+](=O)[O-])c3)c2C1c1ccc(Cl)c(Cl)c1 (stereo unspecified),5.2,3.4,7.9*,-0.4,-0.8,-5.5
COc1cccc(S(=O)(=O)Nc2ccc(Cl)c(C(F)(F)F)c2)c1,2.7,1.4,7.1*,-0.1,1.1,-0.9
O=C(Cc1csc(-n2cccc2)n1)Nc1ccc2c(c1)OCCO2,3.9,25.1,1.6,-0.1,x,x
COc1ncccc1C(=O)Nc1ccc(-c2ccn[nH]2)cc1,-5.3,-51.9,1.6,-0.1,x,x
N#CC1=C(N)Oc2n[nH]c(-c3ccccc3)c2C1c1ccc(Cl)c([N+](=O)[O-])c1 (stereo unspecified),-2.8,-1.7,6.1*,0.1,-0.1,3.1
CN1CCCc2cc(C(CN)N3CCCCC3)ccc21 (stereo unspecified),23.8,12.2,6.7*,-0.2,0.1,-8.6
COc1ccc(-c2cnc(NCCc3c[nH]c4ccccc34)nc2)cc1,0.0,-11.2,5.2*,0.1,-0.2,-7.9
COc1cc2nc(Nc3ccc4ncccc4c3)nc(N)c2cc1OC,2.4,3.5,2.5,0.0,x,x
C/C(=N\NC(=O)c1ccc(F)cc1)c1ccc([N+](=O)[O-])cc1,10.1,-25.1,8.1*,-0.1,-1.0,-14.2
COc1cccc(CNC(=O)c2cc3ccc(-c4ccncc4)cc3n2C)c1,15.7,-7.2,7.8*,0.4,0.9,-1.4
COc1cccc(/C=N\NC(=O)c2ccc(C)nc2)c1,17.5,-10.4,-1.9,0.1,x,x
CCC(=O)Nc1nn2c(CC(C)C)nnc2s1,-13.0,5.5,5.0*,0.1,0.3,-5.9
CN(CC(=O)NCc1ccc(Cl)cc1)S(=O)(=O)c1ccccc1,-6.4,-1.4,-1.6,-0.2,x,x
CCN1C(=O)C(CC(=O)Nc2ccc(OC)cc2)N(Cc2cccs2)C1=S (stereo unspecified),1.4,-0.7,5.9*,-0.1,1.1,9.0
CCOc1ccc(NS(=O)(=O)c2cc(Br)cc3c2N(C(C)=O)CC3)cc1,1.4,3.9,0.6,0.1,x,x
CC1(C)C(=O)OC(c2ccccc2F)C2(CCCCC2)C1=O (stereo unspecified),4.0,0.9,5.3*,-0.1,-0.2,-4.8
O=c1c(-c2cnn(-c3ccccc3)c2)coc2c(O)c(O)ccc12,7.2,-77.4,-0.1,-0.1,x,x
CC1(C)CC(=O)C2=C(C1)OC(c1ccc(Cl)cc1Cl)C(C#N)=C2N (stereo unspecified),-3.8,8.3,10.4*,0.2,0.9,11.1
COc1cc(C2Nc3ccccc3NC3=C2C(=O)CC(c2ccccc2Cl)C3)cc(OC)c1OC (stereo unspecified),15.8,-1.1,5.6*,0.5,-0.2,-2.7
O=C(O)c1ccc(Nc2nc(-c3ccc(Cl)cc3)nc3ccccc23)cc1,-3.9,-4.0,0.7,0.0,x,x
CC(C)c1ccc(/C=C2\SC(=S)N(CO)C2=O)cc1,6.5,-17.4,-1.1,-0.1,x,x
O=C(O)CN1CCOCCOCCN(CC(=O)O)CCOCCOCC1,3.0,3.3,5.9*,-0.1,0.5,-3.1
CCCCOC(=O)Nc1ccc(S(=O)(=O)Nc2cccc([N+](=O)[O-])c2)cc1,-0.6,-5.7,5.3*,-0.1,-0.3,-2.3
SMILES,MITF primary,TEAD-YAP inh,GPR151 activ,FBW7 activator,GPR151 confirm,GPR119 ag
COc1cc(Br)c(C2C(C#N)=C(N)Oc3cc4c(cc32)OCO4)cc1OC (stereo unspecified),3.6,-2.8,9.1*,-0.2,0.4,2.6
CCCCCn1c(N2CCCC2)nc2c1c(=O)[nH]c(=O)n2C,7.1,3.9,-0.3,0.1,x,x
CCn1cc(Br)c(C(=O)Nc2cccc(F)c2)n1,7.4,-22.0,-0.7,-0.1,x,x
COc1cc(OC)cc(N2C(=O)Cc3c2nc(N)c2c(N)nc(N4CCCC4)c(C#N)c32)c1,12.2,16.3,-0.8,0.3,x,x
CN(C)CCN(C(=O)c1c(F)cccc1F)c1nc2ccccc2s1,5.8,-13.2,-0.9,-0.1,x,x
CCC(C)c1ccc(NC(=O)CSc2nnnn2-c2ccc(OC)cc2)cc1 (stereo unspecified),12.6,5.7,5.6*,1.2,0.5,-0.2
CCOC(=O)C1=C(C)Nc2nnnn2C1c1cccc(O)c1 (stereo unspecified),-0.5,1.1,12.9*,-0.2,-0.8,1.9
Nc1c(C(=O)NCCCO)cc([N+](=O)[O-])cc1[N+](=O)[O-],-2.8,6.2,-0.4,-0.1,x,x
Oc1ccc(Nc2ncnc3ccc(I)cc23)cc1,8.4,15.8,8.2*,0.0,2.2,8.0
CONC(=O)Nc1ccccc1[N+](=O)[O-],1.7,12.3,1.5,-0.1,x,x
O=C(N/N=C/c1cccc(O)c1)c1cccnc1,5.7,-1.2,5.8*,-0.1,-0.6,-11.2
COc1ccc(C2C(=O)N(C3CCCC3)CC(=O)N2Cc2cccs2)cc1 (stereo unspecified),-1.6,1.7,11.0*,0.0,1.1,13.8
O=[N+]([O-])c1ccc(Cl)c2c1C1C=CCC1C(c1ccccn1)N2 (stereo unspecified),8.7,-5.3,5.1*,-0.6,0.3,9.8
C=CCc1cccc(C)c1OCCCN1CCN(C)CC1,43.1,0.2,-1.7,0.1,x,x
Cc1ccc([N+](=O)[O-])cc1NC(=O)Cc1ccc(F)cc1,6.9,0.4,5.4*,0.2,-1.0,-11.3
Cc1c(C)c2ccc(OC(C)C(=O)O)c(C)c2oc1=O (stereo unspecified),-0.1,-1.2,1.1,0.1,x,x
CCOc1ccccc1NC(=O)/C=C/c1ccc(OC)cc1,0.2,10.1,-1.1,-0.1,x,x
COC(=O)c1ccc(Nc2nc3ccccc3n3c(C)nnc23)cc1,-3.2,4.1,1.9,-0.1,x,x
FC(F)(F)c1ccc(Cn2cnc3c(NC4CC4)nc(Nc4ccc(N5CCOCC5)cc4)nc32)cc1,6.9,-7.1,1.6,0.1,x,x
CC1CCN(CCC(=O)Nc2sc3c(c2C#N)CCCCC3)CC1,13.6,3.9,1.1,0.1,x,x
